Experiment [1] can be described thus: AP1 Signaling Pathway (AID 357).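 Note: ME-180 reporter cells stimulated with EGF at its EC50 level; % is set by controls: 0 for no effect and ±100 for the full control effect.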 The note with it: ME-180 AP-1-bla reporter, EGF-induced, beta-lactamase ratio, 5 h; at 17.2 µM (top of the series) unless noted. The gist of the method:
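Titration-series screen for positive or negative modulators of EC50 EGF-induced signaling in ME-180 cells carrying an AP-1-driven beta-lactamase reporter. After 5 hours at 37 degrees Celsius, CCF4 460nm/530nm emission ratio gave %Activity; AC50 values derived.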

The nature of experiment [2]: Stat Signaling Pathway (AID 446).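 Note: ME-180 cervical cancer cells given 40 pM IL-6 alongside compound; SIE-controlled beta-lactamase reporter measured as 460/530 nm FRET emission ratio; % is set by controls: 0 for no effect and ±100 for the full control effect.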 Particulars: ME-180 SIE beta-lactamase reporter, IL-6 stimulated, 5 h; at 17.2 µM (top of the series) unless noted. The gist of the method:
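Compound effects on IL-6-induced STAT reporter activity were measured in ME-180 cells. After overnight culture, cells were co-treated with 40 pM IL-6 for 5 hrs before beta-lactamase substrate loading at room temperature.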

The target of experiment [3] is Glucocorticoid receptor (Homo sapiens) (UniProt P04150). Nature of the experiment: GR-GFP Redistribution (AID 450;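 active = compounds whose dose series gives a full or clear partial fitted curve of increased nuclear translocation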; note: potency is the fitted concentration of half-maximal effect).
For experiment [4], the target named is Mitogen-activated protein kinase 10 (Mus musculus) (UniProt Q61831). Nature of the experiment: JNK3 AlphaScreen Assay (AID 530).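 Note: kinase came from lysate of stimulated human HepG2 cells; signal reports phosphorylation of biotinylated GST-cJun 1-79 at Ser73 with 10 µM ATP; % is set by controls: 0 for no effect and ±100 for the full control effect.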 An outline of the steps:
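Biotinylated GST-cJun(1-79) served as substrate for JNK3 in HepG2 lysates stimulated with IL-1beta and TNF-alpha. ATP was 10 uM final, pH 7.6. Ser73 phosphorylation was quantified by AlphaScreen (680 nm excitation).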
In general terms: Alpha assays give light when donor and acceptor beads are brought close together.

Experiment [5] deals with Cytochrome P450 3A4 (Homo sapiens) (UniProt P08684). Nature of the experiment: qHTS Assay for Activators of Cytochrome P450 3A4 (AID 885; active = well fitted curve in the direction sought with a large enough effect; an effect the other way counts as inactive or inconclusive; note: nearly all actives have a fitted effect of over 65% in size). The gist of the method: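 CYP3A4 activity: Luciferin-PPXE O-dealkylation, 25uM substrate, 200mM KPO4, RT throughout. Read-out is luciferase luminescence; higher values reflect activation.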
(Quantitative high-throughput screening tests each substance at several concentrations.)

Experiment [6] concerns the target Ubiquitin carboxyl-terminal hydrolase 1 (Homo sapiens) (UniProt O94782). Nature of the experiment: Inhibitors of USP1/UAF1: Pilot qHTS (AID 504865; active = well fitted curve in the direction sought with a large enough effect; an effect the other way counts as inactive or inconclusive;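 note: rhodamine fluorescence freed from ubiquitin-rhodamine substrate followed over time; top concentration of the series differs between compounds; % is set by controls: 0 for no effect and ±100 for the full control effect; nearly all actives have a fitted effect of over 35% in size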). The gist of the method: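 Enzyme-free wells gave the negative control, while test wells held 1nM USP1/UAF1 preincubated with compound for 15 min at room temperature. Ub-Rho at 150nM final started the reaction, and fluorescence at 480/540 nm was recorded kinetically.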

A short description of experiment [7]: qHTS Assay for Identification of Small Molecule Agonists for Hypoxia Response Element Signaling Pathway (AID 914; active = well fitted activation curve with a large enough effect in the signal ratio, with a control signal flat, not every such curve was filed as active; the % refers to the signal ratio; note: potency is the fitted concentration of half-maximal effect; for activation: % of control where 0% means no effect). The note with it: ME-180 (cervical carcinoma) HRE-bla reporter, beta-lactamase ratio, CoCl2, 17 h; activation: active compounds read high. The gist of the method: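 A beta-lactamase reporter under hypoxia response element control in ME-180 cells served as the system. Compound titrations plus EC50 CoCl2 ran 17 h at 37 degrees Celsius; AC50 values were fitted from %Activity.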

Molecules are shown by their SMILES. Values without a mark were called inactive. Records with an inconclusive call do not appear. Active and inactive are the calls of the source. Unless noted, calls come from the whole dose curve; as a rule, active = well fitted curve in either direction with a large enough effect (not every such curve was filed as active); inconclusive = small, poorly fitted or top-dose-only effect, or another doubt; inactive = flat fitted curve, though single readings scatter. Bounds are passed on as bounds.

Glucocorticoid receptor (Homo sapiens), sequence (P04150 whole entry, looked up): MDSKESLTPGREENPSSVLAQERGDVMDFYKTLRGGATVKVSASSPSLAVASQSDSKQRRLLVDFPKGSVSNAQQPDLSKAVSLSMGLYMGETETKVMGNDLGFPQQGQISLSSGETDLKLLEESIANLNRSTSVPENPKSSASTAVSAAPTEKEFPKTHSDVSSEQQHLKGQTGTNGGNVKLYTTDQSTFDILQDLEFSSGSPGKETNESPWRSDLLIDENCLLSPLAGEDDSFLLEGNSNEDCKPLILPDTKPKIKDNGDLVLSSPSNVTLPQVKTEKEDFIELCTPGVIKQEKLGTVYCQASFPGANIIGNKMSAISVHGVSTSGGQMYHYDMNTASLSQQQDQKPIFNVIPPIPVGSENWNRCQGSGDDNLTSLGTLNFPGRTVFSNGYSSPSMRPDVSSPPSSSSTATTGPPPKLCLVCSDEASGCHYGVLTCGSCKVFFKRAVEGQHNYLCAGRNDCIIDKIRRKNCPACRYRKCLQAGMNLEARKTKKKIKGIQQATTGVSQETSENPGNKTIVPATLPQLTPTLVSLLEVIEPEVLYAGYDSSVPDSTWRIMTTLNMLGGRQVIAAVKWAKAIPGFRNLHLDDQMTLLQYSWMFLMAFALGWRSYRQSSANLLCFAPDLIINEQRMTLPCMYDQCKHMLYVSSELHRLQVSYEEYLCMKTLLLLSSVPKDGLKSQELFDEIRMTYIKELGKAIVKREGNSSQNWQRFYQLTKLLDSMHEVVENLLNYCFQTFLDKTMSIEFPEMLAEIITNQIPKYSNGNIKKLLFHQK
Ubiquitin carboxyl-terminal hydrolase 1 (Homo sapiens), sequence (O94782 whole entry, looked up): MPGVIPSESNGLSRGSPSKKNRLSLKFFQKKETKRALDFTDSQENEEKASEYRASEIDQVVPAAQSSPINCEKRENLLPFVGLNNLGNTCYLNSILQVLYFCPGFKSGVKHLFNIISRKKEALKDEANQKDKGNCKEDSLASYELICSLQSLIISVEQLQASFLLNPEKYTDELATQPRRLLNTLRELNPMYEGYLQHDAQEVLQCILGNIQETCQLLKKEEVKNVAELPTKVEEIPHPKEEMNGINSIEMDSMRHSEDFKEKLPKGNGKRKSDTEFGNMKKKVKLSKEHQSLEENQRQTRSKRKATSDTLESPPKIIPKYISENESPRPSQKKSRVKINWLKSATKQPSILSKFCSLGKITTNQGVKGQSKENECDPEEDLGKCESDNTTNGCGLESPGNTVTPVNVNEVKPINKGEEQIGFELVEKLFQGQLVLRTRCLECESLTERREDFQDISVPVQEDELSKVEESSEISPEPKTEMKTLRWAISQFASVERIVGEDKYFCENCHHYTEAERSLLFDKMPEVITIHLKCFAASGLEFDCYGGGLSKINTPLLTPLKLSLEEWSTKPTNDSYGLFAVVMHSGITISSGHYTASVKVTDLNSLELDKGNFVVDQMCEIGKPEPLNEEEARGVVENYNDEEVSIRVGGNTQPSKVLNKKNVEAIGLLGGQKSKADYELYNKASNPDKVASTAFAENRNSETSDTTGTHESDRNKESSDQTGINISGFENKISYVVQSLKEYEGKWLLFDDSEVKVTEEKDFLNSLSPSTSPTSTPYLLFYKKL
Cytochrome P450 3A4 (Homo sapiens), sequence (P08684 whole entry, looked up): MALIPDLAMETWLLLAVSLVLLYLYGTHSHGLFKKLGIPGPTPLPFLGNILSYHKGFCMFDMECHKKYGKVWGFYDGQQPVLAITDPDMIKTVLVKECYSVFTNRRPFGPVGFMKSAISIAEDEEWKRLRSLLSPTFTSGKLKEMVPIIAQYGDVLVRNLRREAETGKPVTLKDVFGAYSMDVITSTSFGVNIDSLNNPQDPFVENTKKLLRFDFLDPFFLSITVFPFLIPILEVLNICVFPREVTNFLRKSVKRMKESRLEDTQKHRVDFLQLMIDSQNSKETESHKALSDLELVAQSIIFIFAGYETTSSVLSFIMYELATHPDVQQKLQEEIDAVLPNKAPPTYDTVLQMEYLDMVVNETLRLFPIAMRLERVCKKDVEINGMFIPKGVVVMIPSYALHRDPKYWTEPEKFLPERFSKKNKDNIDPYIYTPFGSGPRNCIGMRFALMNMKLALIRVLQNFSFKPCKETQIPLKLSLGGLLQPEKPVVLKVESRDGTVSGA

Turning to `CCCCCCCCN[C@@H](C)[C@H](O)c1ccc(SC(C)C)cc1`, the activity change, negative = inhibition in experiment [1] was 0.133%. Also, the activity, negative = inhibition in experiment [2] was 7.39%. In experiment [3], the Potency was > 20.6 µM. In addition, the Potency result in experiment [4], in experiment [5] and in experiment [6] was “inactive” in each case.

`Oc1ccccc1-c1nc(NCc2ccco2)c2ccccc2n1`: the activity change, negative = inhibition in experiment [1] is 19.5%. Besides, in experiment [3], the Potency was > 20.6 µM.

For the molecule `CC(C)(C)c1nnc2sc(SCC(=O)c3ccccc3)nn2c1=O`, the activity change, negative = inhibition in experiment [1] is 2.49%. For the same molecule, the Potency in experiment [3] is > 20.6 µM.

Take `Clc1ccc(-c2nnc3sc(Cc4cccs4)nn23)cc1`: in experiment [1], the activity change, negative = inhibition is 2.06%. Further, the Potency in experiment [3] was > 20.6 µM.

For `Clc1ccc2nc(N3CCNCC3)nc(-c3ccccc3)c2c1`, the activity change, negative = inhibition in experiment [1] is 28.9%. For the same molecule, in experiment [3], the Potency is > 20.6 µM.

Regarding `c1ccc(CN2CCN(c3ncnc4c3[nH]c3ccccc34)CC2)cc1`, the activity change, negative = inhibition in experiment [1] was -15.1%. Also, the Potency in experiment [3] was > 20.6 µM.

As to `CCCc1cc(-c2nc(N)ncc2-c2ccc3c(c2)OCCCO3)c(O)cc1OC`, in experiment [1], the activity change, negative = inhibition was -29.1%. Also, the Potency in experiment [3] is > 20.6 µM.

In the case of `CN1CCc2c(sc3c2c(=O)n(-c2ccccc2)c2nnc(SCc4ccccc4)n32)C1`, in experiment [1], the activity change, negative = inhibition is -13.6%. Moreover, the Potency in experiment [3] was > 20.6 µM.

For `CCc1ccc(-c2cn3nc(C)c(C)nc3n2)cc1`, in experiment [1], the activity change, negative = inhibition is 0.521%. In experiment [2], the activity, negative = inhibition is 11.8%. In addition, the Potency in experiment [3] was > 20.6 µM; in experiment [7], 10 µM (active).

Regarding `Clc1ccccc1CSc1nnc(-c2ccco2)c(-c2ccco2)n1`, in experiment [1], the activity change, negative = inhibition is 10.8%. Also, the Potency in experiment [3] was > 20.6 µM.

With `CC(C)C[C@H]1C(=O)N2CCC[C@H]2[C@]2(O)O[C@](NC(=O)[C@@H]3C=C4c5cccc6[nH]c(Br)c(c56)CC4N(C)C3)(C(C)C)C(=O)N12` (stereo partly specified), in experiment [1], the activity change, negative = inhibition was -20.7%. Moreover, the Potency in experiment [3] is > 20.6 µM.

For the molecule `CCCOc1ccc(Cc2nn[nH]n2)cc1`, the activity change, negative = inhibition in experiment [1] was 6.52%. In experiment [3], the Potency was > 20.6 µM.

As to `N#CC(C#N)C(c1ccsc1)c1c(-c2ccccc2)[nH][nH]c1=O` (stereo unspecified), the activity change, negative = inhibition in experiment [1] is -20.2%. Also, the Potency in experiment [3] was > 20.6 µM.

As for `C=CCOn1c(=O)c(-c2ccc(OC)cc2)[n+]([O-])c2ccccc21`, the activity change, negative = inhibition in experiment [1] is -22.9%. In experiment [3], the Potency is > 20.6 µM.

As for `Cc1ccc2[nH]c3c(N4CCCCCC4)ncnc3c2c1`, the activity change, negative = inhibition in experiment [1] is -20.6%. In experiment [3], the Potency is > 20.6 µM.

As for `COCCNC(=O)c1c(N)n(CCC2=CCCCC2)c2nc3ccccc3nc12`, the activity change, negative = inhibition in experiment [1] is 28.7%. Also, the Potency in experiment [3] is > 20.6 µM.

For the molecule `N#Cc1c(N)n(CCOC(=O)c2ccc(Cl)cc2)c2nc3ccccc3nc12`, the activity change, negative = inhibition in experiment [1] was 19.1%. Further, the Potency in experiment [3] was > 20.6 µM.

For the molecule `Oc1oc(-c2ccco2)nc1C=Nc1cccc(Cl)c1`, the activity change, negative = inhibition in experiment [1] is -27%. Also, in experiment [3], the Potency was > 20.6 µM.

With `CC(C)(C)C1CCC2(CC1)C(C#N)=C(SCC(=O)Nc1ccccc1)NC(=O)C2C#N` (stereo unspecified), the activity change, negative = inhibition in experiment [1] is -1.12%. In experiment [3], the Potency was > 20.6 µM.

For the molecule `CCc1nc(NC2CCCCC2)c(C#N)c2c1COC(C)(C)C2`, the activity change, negative = inhibition in experiment [1] was 7.15%. For the same molecule, the Potency in experiment [3] is > 20.6 µM.

For the molecule `COc1ccc(/C(O)=C2\C(=O)C(=O)N(c3cc(C)on3)C2c2ccccc2OC)cc1` (stereo unspecified), the activity change, negative = inhibition in experiment [1] was -12.4%. For the same molecule, the Potency in experiment [3] is > 20.6 µM.

Consider `CC(C)N1CC=C2C(C#N)=C(N)C(C#N)(C#N)C(c3ccccc3)C2C1` (stereo unspecified), for which, in experiment [1], the activity change, negative = inhibition was 26.3%. The Potency in experiment [3] was > 20.6 µM.

As to `CCSc1nnc(NC(=O)NC(CC)(C(F)(F)F)C(F)(F)F)s1`, in experiment [1], the activity change, negative = inhibition is -15.5%. Also, the Potency in experiment [3] was > 20.6 µM.

Consider `CCCCCCc1cc2cc(-c3nnc(-c4ccccc4O)o3)c(=O)oc2cc1O`, for which, in experiment [1], the activity change, negative = inhibition was -3.45%. Also, the activity, negative = inhibition in experiment [2] is 73.1% [activator] (active). Further, the Potency in experiment [7] was 3.16 µM (active).

With `Cc1ccnc(N2CCN(c3cc(C)c(C#N)c4nc5ccccc5n34)CC2)c1`, the activity change, negative = inhibition in experiment [1] is 22.1%. Besides, the Potency in experiment [3] is > 20.6 µM.

`COc1cccc(-c2nc(NCC3CCCO3)c3ccccc3n2)c1O` (stereo unspecified): the activity change, negative = inhibition in experiment [1] is -22.6%. The Potency in experiment [3] was > 20.6 µM.

As to `CCOC(=O)CSC1=C(C#N)C(=O)NC2(CCCCC2)S1`, in experiment [1], the activity change, negative = inhibition was -9.68%. Moreover, the Potency in experiment [3] was > 20.6 µM.

As to `CCOc1ccc(S(=O)(=O)NC(C)(C)C)cc1-c1nc2c(C(C)(C)C)nn(C)c2c(=O)[nH]1`, in experiment [1], the activity change, negative = inhibition is -8.82%. Moreover, in experiment [3], the Potency is > 20.6 µM.

As to `Cc1cc(C)n(CC(=O)N2c3ccccc3Sc3ccccc32)n1`, the activity change, negative = inhibition in experiment [1] is -8.25%. Besides, the Potency in experiment [3] is > 20.6 µM.

Regarding `Clc1ccc(Cl)c(-c2ccc(/C=N/c3ncn[nH]3)o2)c1`, the activity change, negative = inhibition in experiment [1] is -20.5%. In addition, in experiment [3], the Potency is > 20.6 µM.

Regarding `CCOC(=O)c1ccc(N=Cc2nc(-c3ccccc3)oc2OC(C)=O)cc1`, in experiment [1], the activity change, negative = inhibition is -16.3%. Moreover, the Potency in experiment [3] was > 20.6 µM.

Regarding `CCCSc1nnc(NC(=O)Nc2ccc(F)cc2)s1`, in experiment [1], the activity change, negative = inhibition was -11.2%. The Potency in experiment [3] is > 20.6 µM.

In the case of `N#CC1=C(N)C(C#N)(C#N)[C@H](c2ccncc2)[C@H]2CN(C(=O)OCc3ccccc3)CC=C12`, in experiment [1], the activity change, negative = inhibition was -27.2%. For the same molecule, the Potency in experiment [3] was > 20.6 µM.

As to `CC1CCN(c2oc(-c3ccccc3Cl)nc2C#N)CC1`, the activity change, negative = inhibition in experiment [1] was -14%. In experiment [3], the Potency was > 20.6 µM.

On to `Cc1ccccc1-c1nn2c(-c3ccccc3)nnc2s1`, for which, in experiment [1], the activity change, negative = inhibition is -18%. In experiment [3], the Potency is > 20.6 µM.

Regarding `CCC(=O)Oc1ccc(C(CC)C(CC)c2ccc(OC(=O)CC)cc2)cc1` (stereo unspecified), the activity change, negative = inhibition in experiment [1] is -8.93%. Also, the Potency in experiment [3] was > 20.6 µM.

For the molecule `CCN1CCN(c2nc3c(C)cccn3c(=O)c2/C=C(\C#N)S(=O)(=O)c2ccccc2)CC1`, the activity change, negative = inhibition in experiment [1] is -5.82%. In addition, the activity, negative = inhibition in experiment [2] is -5.71%. The Potency in experiment [3] is > 20.6 µM. Also, in experiment [7], the activation is 5.25%.

As to `CCOC(=O)CSc1nnc2n(Cc3ccccc3)c(=O)c3c4c(sc3n12)CCC4`, the activity change, negative = inhibition in experiment [1] is -11.8%. Besides, the Potency in experiment [3] was > 20.6 µM.

Take `COCc1cc(=O)[nH]c(Nc2nc3ccc(C)cc3o2)n1`: in experiment [1], the activity change, negative = inhibition is -0.718%. Moreover, the Potency in experiment [3] is > 20.6 µM.

Turning to `N#CC1=C(SCC(=O)c2ccc(Br)cc2)NC2=C(C(=O)CCC2)C1c1ccco1` (stereo unspecified), the activity change, negative = inhibition in experiment [1] is -81.5% (active). In addition, the Potency in experiment [3] is > 20.6 µM.

In the case of `Cc1nn(-c2ccccc2)c2c1C(c1ccc(F)cc1F)C(C#N)=C(N)O2` (stereo unspecified), the activity change, negative = inhibition in experiment [1] was 4.8%. Moreover, the Potency in experiment [3] was > 20.6 µM.
